# Values joined by “and” are separate entries in the source; they are usually repeats but may differ in a detail not shown here. Equal entries are not always repeated. The campaign covered roughly 5,500 compounds. About 2,000 (36%) were called active. Another 18% or so got no clear call; they are omitted. Cut-off read from the data, not from the text of the source: active = normalized growth mostly below about 0.91 (no sharp cut-off); inconclusive = no clear call, values can overlap the other calls; inactive = mostly above about 0.92. Some of the results follow.
# Experiment: chemical genetic growth profiling, strain panel (AID 1159580);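 note: tested at 20 µM; growth read once vehicle control cultures reached saturation at 30 °C; 1 = growth at the plate median or of vehicle wells; lower values mean less growth of the strain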
# Settings: S. cerevisiae deletion strains, growth OD
compound,measurement,setting,value
O=[N+]([O-])c1ccc(O)c([N+](=O)[O-])c1,normalized growth,"locus YAL013W, strain DEP1, stronger effect = lower value",0.837 (active)
same,normalized growth,"locus YAL021C, strain ccr4, stronger effect = lower value",0.869 (active)
same,normalized growth,"locus YAL026C, strain drs2, stronger effect = lower value",0.776 (active)
same,normalized growth,"locus YAL030W, strain snc1, stronger effect = lower value",0.812 (active)
same,normalized growth,"locus YBL061C, strain skt5, stronger effect = lower value",0.832 (active)
same,normalized growth,"locus YBR009C, strain hhf1, stronger effect = lower value",0.823 (active)
same,normalized growth,"locus YBR021W, strain FUR4, stronger effect = lower value",0.647 (active)
same,normalized growth,"locus YBR023C, strain chs3, stronger effect = lower value",0.88 (active)
same,normalized growth,"locus YBR171W, strain sec66, stronger effect = lower value",0.799 (active)
same,normalized growth,"locus YBR229C, strain ROT2, stronger effect = lower value",0.839 (active)
same,normalized growth,"locus YBR231C, strain swc5, stronger effect = lower value",0.851 (active)
same,normalized growth,"locus YBR279W, strain paf1, stronger effect = lower value",0.817 (active)
same,normalized growth,"locus YCL011C, strain gbp2, stronger effect = lower value",0.807 (active)
same,normalized growth,"locus YCL016C, strain dcc1, stronger effect = lower value",0.873 (active)
same,normalized growth,"locus YCL029C, strain bik1, stronger effect = lower value",0.693 (active)
same,normalized growth,"locus YCL069W, strain vba3, stronger effect = lower value",0.775 (active)
same,normalized growth,"locus YCR088W, strain abp1, stronger effect = lower value",0.775 (active)
same,normalized growth,"locus YDL005C, strain med2, stronger effect = lower value",0.875 (active)
same,normalized growth,"locus YDL035C, strain GPR1, stronger effect = lower value",0.871 (inactive)
same,normalized growth,"locus YDL040C, strain nat1, stronger effect = lower value",0.848 (active)
same,normalized growth,"locus YDL074C, strain BRE1, stronger effect = lower value",0.824 (inactive)
same,normalized growth,"locus YDL101C, strain DUN1, stronger effect = lower value",0.877 (active)
same,normalized growth,"locus YDL134C, strain PPH21, stronger effect = lower value",0.796 (active)
same,normalized growth,"locus YDL185W, strain tfp1, stronger effect = lower value",0.109 (active)
same,normalized growth,"locus YDL192W, strain arf1, stronger effect = lower value",0.759 (active)
same,normalized growth,"locus YDR001C, strain nth1, stronger effect = lower value",0.766 (active)
same,normalized growth,"locus YDR069C, strain doa4, stronger effect = lower value",0.936 (inactive)
same,normalized growth,"locus YDR101C, strain arx1, stronger effect = lower value",0.686 (active)
same,normalized growth,"locus YDR137W, strain rgp1, stronger effect = lower value",0.915 (inactive)
same,normalized growth,"locus YDR150W, strain NUM1, stronger effect = lower value",0.788 (active)
same,normalized growth,"locus YDR159W, strain sac3, stronger effect = lower value",0.677 (active)
same,normalized growth,"locus YDR162C, strain NBP2, stronger effect = lower value",0.785 (active)
same,normalized growth,"locus YDR195W, strain ref2",0.927 (inactive)
same,normalized growth,"locus YDR297W, strain sur2, stronger effect = lower value",0.826 (active)
same,normalized growth,"locus YDR318W, strain mcm21, stronger effect = lower value",0.727 (active)
same,normalized growth,"locus YDR334W, strain swr1, stronger effect = lower value",0.742 (active)
same,normalized growth,"locus YDR335W, strain msn5, stronger effect = lower value",0.798 (active)
same,normalized growth,"locus YDR388W, stronger effect = lower value",0.694 (active)
same,normalized growth,"locus YDR392W, strain spt3, stronger effect = lower value",0.674 (active)
same,normalized growth,"locus YDR502C, strain sam2, stronger effect = lower value",0.735 (active)
same,normalized growth,"locus YEL003W, strain gim4, stronger effect = lower value",0.829 (active)
same,normalized growth,"locus YEL037C, strain rad23, stronger effect = lower value",0.797 (active)
same,normalized growth,"locus YEL061C, strain CIN8 (second series), stronger effect = lower value",0.794 (active)
same,normalized growth,"locus YEL061C, strain CIN8, stronger effect = lower value",0.817 (active)
same,normalized growth,"locus YER015W, strain faa2, stronger effect = lower value",0.795 (active)
same,normalized growth,"locus YER016W, strain bim1, stronger effect = lower value",0.89 (active)
same,normalized growth,"locus YER110C, stronger effect = lower value",0.64 (active)
same,normalized growth,"locus YER111C, strain swi4, stronger effect = lower value",0.79 (active)
same,normalized growth,"locus YER155C, strain BEM2 (second series), stronger effect = lower value",0.615 (active)
same,normalized growth,"locus YER155C, strain BEM2, stronger effect = lower value",0.63 (active)
same,normalized growth,"locus YER167W, strain BCK2, stronger effect = lower value",0.76 (active)
same,normalized growth,"locus YFR010W, strain ubp6, stronger effect = lower value",0.861 (active)
same,normalized growth,"locus YGL078C, strain dbp3, stronger effect = lower value",0.252 (active)
same,normalized growth,"locus YGL086W, strain mad1, stronger effect = lower value",0.779 (active)
same,normalized growth,"locus YGL167C, strain pmr1, stronger effect = lower value",0.84 (active)
same,normalized growth,"locus YGL173C, strain kem1, stronger effect = lower value",0.822 (active)
same,normalized growth,"locus YGL227W, strain vid30, stronger effect = lower value",0.743 (active)
same,normalized growth,"locus YGL240W, strain doc1, stronger effect = lower value",0.739 (active)
same,normalized growth,"locus YGL248W, strain PDE1, stronger effect = lower value",0.81 (active)
same,normalized growth,"locus YGL253W, strain hxk2, stronger effect = lower value",0.717 (active)
same,normalized growth,"locus YGR078C, strain PAC10, stronger effect = lower value",0.789 (active)
same,normalized growth,"locus YGR135W, strain pre9, stronger effect = lower value",0.76 (active)
same,normalized growth,"locus YGR229C, strain SMI1, stronger effect = lower value",0.81 (inactive)
same,normalized growth,"locus YGR252W, strain gcn5, stronger effect = lower value",0.709 (active)
same,normalized growth,"locus YHR013C, strain ard1, stronger effect = lower value",0.981 (inactive)
same,normalized growth,"locus YHR027C, strain rpn1, stronger effect = lower value",0.814 (active)
same,normalized growth,"locus YHR079C, strain IRE1 (second series), stronger effect = lower value",0.665 (active)
same,normalized growth,"locus YHR079C, strain IRE1, stronger effect = lower value",0.254 (active)
same,normalized growth,"locus YHR094C, strain hxt1, stronger effect = lower value",0.681 (active)
same,normalized growth,"locus YHR129C, strain ARP1, stronger effect = lower value",0.738 (active)
same,normalized growth,"locus YHR142W, strain chs7, stronger effect = lower value",0.792 (active)
same,normalized growth,"locus YHR200W, strain rpn10, stronger effect = lower value",0.736 (active)
same,normalized growth,"locus YIL066C, strain RNR3, stronger effect = lower value",0.794 (active)
same,normalized growth,"locus YIL073C, strain SPO22, stronger effect = lower value",0.986 (inactive)
same,normalized growth,"locus YIL125W, strain kgd1, stronger effect = lower value",0.211 (active)
same,normalized growth,"locus YIR030C, strain dcg1, stronger effect = lower value",0.694 (active)
same,normalized growth,"locus YJL092W, strain hpr5, stronger effect = lower value",0.759 (active)
same,normalized growth,"locus YJL095W, strain BCK1 (second series), stronger effect = lower value",0.834 (active)
same,normalized growth,"locus YJL095W, strain BCK1, stronger effect = lower value",0.801 (inactive) and 0.3 (active)
same,normalized growth,"locus YJL115W, strain asf1, stronger effect = lower value",0.757 (active)
same,normalized growth,"locus YJL129C, strain trk1, stronger effect = lower value",0.694 (active)
same,normalized growth,"locus YJL134W, strain LCB3, stronger effect = lower value",0.777 (active)
same,normalized growth,"locus YJL154C, strain vps35, stronger effect = lower value",0.773 (active)
same,normalized growth,"locus YJL164C, strain tpk1, stronger effect = lower value",0.863 (active)
same,normalized growth,"locus YJL166W, strain qcr8, stronger effect = lower value",0.85 (active)
same,normalized growth,"locus YJL168C, strain set2, stronger effect = lower value",0.719 (active)
same,normalized growth,"locus YJL187C, strain SWE1 (second series), stronger effect = lower value",0.825 (active)
same,normalized growth,"locus YJL187C, strain SWE1, stronger effect = lower value",0.842 (active)
same,normalized growth,"locus YJR043C, strain POL32, stronger effect = lower value",0.892 (inactive)
same,normalized growth,"locus YJR066W, strain TOR1, stronger effect = lower value",0.254 (active)
same,normalized growth,"locus YJR075W, strain HOC1, stronger effect = lower value",0.824 (active)
